Rows were chosen to be rich in hits. Some 19% of all compounds tested hit in one or more screens of this group.
TDP1 cell noCPT: qHTS for Inhibitors of human tyrosyl-DNA phosphodiesterase 1 (TDP1): qHTS in cells in absence of CPT; 15% of 420,000 active; Potency, µM (highest dose often 46.2 µM), for inactives: top-dose activity change, negative = growth inhibition, most hits filed as inhibitors; AID 686978, 2013; DT40 Tdp1-/- hTDP1 cells, no CPT, ATP luminescence, 48 h; note: nearly all actives have a fitted effect of over 55% in size
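Stably hTDP1-transfected Tdp1-null chicken DT40 cells were treated with library compounds minus camptothecin and grown for at least 48 hr at 37 °C, after which cellular ATP was quantified by luminescence.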
TDP1 block: TDP1 (human) enzyme inhibition; Q9NUW8; recombinant TDP1, AlphaScreen DNA substrate cleavage; Potency, µM (titrated, usually from 130 µM), for the others: at the top dose activity change, negative = inhibition, usual class: inhibitors; 0.28% of 350,000 active; AID 485290; note: nearly all actives have a fitted effect of over 40% in size
Target sequence (Q9NUW8 whole entry, looked up): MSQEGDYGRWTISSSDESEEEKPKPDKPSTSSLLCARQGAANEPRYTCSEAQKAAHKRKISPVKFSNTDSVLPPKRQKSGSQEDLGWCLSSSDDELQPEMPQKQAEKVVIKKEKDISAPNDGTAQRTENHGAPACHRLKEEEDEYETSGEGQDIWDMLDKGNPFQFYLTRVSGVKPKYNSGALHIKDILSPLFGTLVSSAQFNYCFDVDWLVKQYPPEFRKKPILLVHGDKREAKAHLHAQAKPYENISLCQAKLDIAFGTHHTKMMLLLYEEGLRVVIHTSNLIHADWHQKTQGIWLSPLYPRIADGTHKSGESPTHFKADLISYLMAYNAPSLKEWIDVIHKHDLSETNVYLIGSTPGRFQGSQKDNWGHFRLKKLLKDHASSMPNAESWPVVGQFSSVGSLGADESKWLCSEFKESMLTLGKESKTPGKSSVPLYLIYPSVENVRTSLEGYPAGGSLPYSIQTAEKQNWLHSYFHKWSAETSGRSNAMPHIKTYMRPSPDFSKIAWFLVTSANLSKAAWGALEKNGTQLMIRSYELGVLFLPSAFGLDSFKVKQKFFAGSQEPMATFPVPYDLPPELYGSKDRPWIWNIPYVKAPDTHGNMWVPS
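AlphaScreen read-out: signal falls as enzyme removes the 3' tyrosine-FITC from a 5'-biotinylated DNA oligo (15 nM, 5 min, RT). Enzyme was E. coli-made recombinant Tdp1 at 1 nM, exposed to compound for 15 min beforehand; beads 10 ug/ml, 10 min.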
VP16 counter: Gal4-VP16 reporter inhibition counter-screen; Drosophila S2 Gal4-VP16 UAS-luciferase, luminescence, 20 h; Potency, µM (top dose mostly 53.6 µM), inactives show top-dose activity, negative = inhibition, usual class: inhibitors; 3.5% of 310,000 active; AID 2546;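 note: Gal4-VP16 expression switched on by copper sulfate through the metallothionein promoter; nearly all actives have a fitted effect of over 50% in size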
RORg inh: inhibitors of mouse ROR gamma transcriptional activity; Drosophila S2 Gal4-RORgamma UAS-luciferase reporter, 20 h; Potency, µM (doses to about 53.6 µM), inactives show at the highest dose activity change, negative = inhibition, actives largely listed as inhibitors; 5.4% of 310,000 active; note: nearly all actives have a fitted effect of over 60% in size
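Schneider cells (Drosophila), stable Gal4 DBD–ROR gamma + UAS-luc; 1 hr cmpd preincubation; Cu2+ induction 700 uM final; 20 hr ambient; luminescence.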
DT40 TDP1 CPT: DT40-hTDP1 cell growth loss with CPT | chicken DT40 Tdp1-/-;hTDP1 cells + 20 nM CPT, ATP luminescence, 48 h | 12% of 420,000 active | AID 686979 | Potency, µM (titrated, usually from 46.2 µM), without a hit: top-dose activity change, negative = growth inhibition, actives largely listed as inhibitors; note: nearly all actives have a fitted effect of over 55% in size
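Chicken DT40 Tdp1-/- cells complemented with human TDP1, 400 cells/well, exposed to compounds plus 20 nM camptothecin for at least 48 h at 37 C; viability read as ATP content by CellTiter-Glo luminescence.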
Numbers without * were called inactive; ? = inconclusive; · = not tested or not shown; [ ] = remark or other dose. Calls come from the whole dose curve; as a rule, active = well fitted curve in the direction sought with a large enough effect; inconclusive = small, poorly fitted or top-dose-only effect, or another doubt; inactive = no such curve, though single readings can be large; an effect the other way counts as inactive or inconclusive. % is set by controls: 0 for no effect and ±100 for the full control effect; potency is the fitted concentration of half-maximal effect.

SMILES	TDP1 cell noCPT	TDP1 block	VP16 counter	RORg inh	DT40 TDP1 CPT
Cc1cccc(C)c1NC(=O)C(c1ccncc1)N1CCN(C)CC1 (stereo not given)	0.5%	·	·	·	7.4%
COc1cccc(-c2cnc3c(NC(C)=O)cc(-c4cccc(C(=O)NCCN(C)C)c4)cn23)c1	18.4µM*	·	·	·	?
O=C(Nc1ccccc1N1CCOCC1)c1cc(-c2ccco2)nc2ccccc12	20.6µM*	-2.0%	-6.4%	17.5%	20.6µM*
O=C(NC(=S)Nc1ccccc1N1CCCC1)c1ccccc1[N+](=O)[O-]	-5.0%	7.7%	3.98µM*	2.82µM*	-16.9%
O=C1OCC2=C1C(c1cccc(Cl)c1)CC(=O)N2c1ccc(C(F)(F)F)cc1 (stereo not given)	1.1%	8.4%	·	·	-5.9%
CCOC(=O)C(NC(=O)CCC(=O)Nc1ccc(S(N)(=O)=O)cc1)C(O)c1ccccc1 (stereo not given)	-3.6%	-3.0%	-11.8%	-4.1%	7.2%
COc1cc(NS(=O)(=O)c2c(C)[nH]c(C)c2C(=O)N2CCCCC2)cc(OC)c1OC	-3.4%	-0.9%	-4.6%	5.7%	-13.1%
COc1ccc(-c2noc(N3CCN(c4ccc(Cl)cc4)CC3)n2)cc1OC	7.0%	2.5%	·	·	-10.2%
CC[N+](C)(C)c1ccc(/C=C/c2ccncc2)cc1	0.631µM*	·	·	·	0.708µM*
COc1ccccc1Cn1cc(C(=O)c2ccc(C)cc2)c(=O)c2cc(C)ccc21	7.31µM*	4.6%	·	·	5.17µM*
COc1ccc(C2C(C(C)=O)=C(O)C(=O)N2c2ccccn2)cc1 (stereo not given)	-18.3%	·	10.5%	39.9%	13.9%
COc1cc(Cl)ccc1OC1(C)CCN(Cc2ccccc2OC(F)F)C1 (stereo not given)	20.6µM*	·	·	·	20.6µM*
Cc1c(C(=O)N2CCC(n3nccc3NC(=O)C3CC3)CC2)[nH]c2ccc(Cl)cc12	-11.3%	4.0%	-10.2%	?	?
CCOC(=O)c1cnc(-n2nc(C)cc2C)nc1Nc1ccc(N(C)C)cc1	1.84µM*	4.9%	1.12µM*	0.794µM*	1.3µM*
Cc1ccc(NC(=Nc2ccc(Br)cc2)N2CCOCC2)cc1C	20.6µM*	5.0%	-3.4%	1.2%	?
CCn1c(O)c(N=NC2=NC(=O)CS2)c2ccccc21	-12.6%	7.3%	?	10µM*	-12.3%
COc1ccc(C(C)=O)cc1COc1ccccc1[N+](=O)[O-]	-1.3%	0.0%	-1.5%	-35.2%	-11.8%
CC(=O)c1cccc(NC(=O)c2cccc3c(-c4cccnc4)coc23)c1	9.2µM*	·	·	·	11.6µM*
CCc1nc(N2CCN(C(=S)NCCCOC)CC2)c2c3c(sc2n1)CCCC3	16.4µM*	·	?	14.1µM*	16.4µM*
O=C(NCc1cccs1)c1csc([C@H]2C[C@H](O)[C@@H](CO)O2)n1	0.6%	·	·	·	-1.5%
C[C@@H]1CN([C@H](C)CO)S(=O)(=O)c2ccc(C#CC3CCCC3)cc2O[C@H]1CN(C)C(=O)Cc1ccccc1	5.8µM*	·	·	·	5.8µM*
Cc1cc(C(=O)N2CCCC(C(=O)c3ccc4ccccc4c3)C2)nn1C (stereo not given)	20.6µM*	2.7%	2.6%	1.7%	?
Cc1ccc(C)c(N2CCN(C(=O)c3ccc4c(c3)c(C)c(C)n4C)CC2)c1	16.4µM*	10.7%	-29.3%	17.4%	23.1µM*
Cc1ccc(CN(Cc2ccco2)C(=O)COc2c(C)cc(C)cc2C)cc1	9.2µM*	1.2%	·	·	23.1µM*
Cc1cccc(CNC(=O)Cn2nc(C)c3nn(-c4ccc(Cl)cc4)c(C)c3c2=O)c1	18.4µM*	5.4%	·	·	20.6µM*
SMILES	TDP1 cell noCPT	TDP1 block	VP16 counter	RORg inh	DT40 TDP1 CPT
O=C(NNC(=S)Nc1ccccc1C(F)(F)F)c1ccc(Br)o1	?	7.3%	-18.8%	?	-15.9%
CCCCCCSc1ccc(-c2nc3cc(C)ccn3c2NC2CCCCC2)cc1	11.6µM*	0.9%	·	·	18.4µM*
Cc1ccccc1-c1nc2cc(Cl)ccc2c(=O)o1	16.4µM*	·	2.1%	12.6%	?
Cc1ccc(C2CC(c3ccco3)n3nc(N)nc3N2)cc1 (stereo not given)	1.4%	0.0%	-3.2%	-5.5%	-6.7%
Cc1ccc(OCC(=O)Nc2ccc(N3CCN(C(=O)c4ccc(C)cc4)CC3)cc2)cc1	?	2.5%	-4.0%	-10.3%	-26.8%
COC(=O)N/N=C/c1ccc(-c2ccc(Cl)cc2Cl)o1	-9.5%	0.0%	-6.6%	21.3%	3.2%
Nc1nc2ccccc2n1/N=C/c1ccc(Br)cc1	16.4µM*	4.1%	-2.4%	-1.9%	?
CN1CCN(CCCN2c3ccccc3Sc3ccccc32)CC1	?	9.2%	-5.2%	-16.0%	?
CC1CCN(C(=O)c2ccc3c(c2)N(Cc2ccccc2)C(=O)c2ccccc2S3(=O)=O)CC1	16.4µM*	5.8%	·	·	?
CCOC(=O)C1CCN(C2CC(=O)N(c3ccc(OCC)cc3)C2=O)CC1 (stereo not given)	9.7%	-7.4%[56.1 µM]	?	?	-6.8%
CCN1C(=O)C(Cc2nc3ccccc3c(=O)n2C)c2ccccc21 (stereo not given)	14.6µM*	3.8%	3.8%	-9.6%	?
OCCNCc1cc(Br)ccc1OCc1ccc(Cl)cc1Cl	9.2µM*	3.2%	-4.0%	0.0%	18.4µM*
COc1ccc([C@H]2/C=C\CN(C(=O)C3CCCC3)[C@@H](C)C(=O)N2Cc2ccc(F)cc2)cc1	7.31µM*	·	·	·	13µM*
Cc1cccc(C)c1NC(=O)Cn1nnc(-c2ccc(CN3CCC(C)CC3)cc2)n1	-22.8%	3.5%	1.6%	1.3%	-0.9%
COc1ccc(-c2nc(C)ncc2-c2ccc(Cl)cc2)c(O)c1	-10.8%	·	-3.1%	19.2%	14.6µM*
COC(=O)C1(C(=O)OC)C[C@H](c2cccs2)N(Cc2ccccc2OC)[C@@H]1c1ccc(F)cc1	14.6µM*	·	·	·	14.6µM*
CNC(=O)c1c(NC(=O)c2ccc(S(=O)(=O)N(C)c3ccccc3)cc2)sc2c1CCN(C(C)C)C2	18.4µM*	4.6%	?	38.7%	18.4µM*
Cc1cccc(Nc2ncnc3onc(-c4ccc(Cl)cc4)c23)c1C	-24.3%	2.1%	·	·	-1.2%
Brc1ccc(/C=N/Nc2nncc(-c3ccccc3)n2)o1	·	0.5%	-6.3%	3.55µM*	·
O=C(Nc1ccc(S(=O)(=O)NC2CCCC2)cc1)c1cnccn1	-28.4%	3.1%	-1.9%	-42.6%	?

High-throughput results deposited in PubChem by National Center for Advancing Translational Sciences (NCATS).
